Compounds with a hit are over-represented: about 3.3% of the library has one in this group of screens.
ALOX15 inhib – qHTS Assay for Inhibitors of 15-hLO (15-human lipoxygenase) | Polyunsaturated fatty acid lipoxygenase ALOX15 (Homo sapiens), P16050 | purified 15hLO-1, xylenol orange hydroperoxide absorbance | Potency, µM (series often up to 57.1 µM), without a hit: at the top dose activity change, negative = inhibition, usual class: inhibitors | 74,000 tested, 1.4% active | AID 887, 2007; further: potency means the concentration at half of the fitted maximal effect; on the % scale 0 is the no-effect control and ±100 the full control effect; nearly all actives have a fitted effect of over 55% in size
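40 nM 15hLO-1 + cpd, 15 min RT; start w/ 50 uM AA (final), 6 min RT; stop/detect w/ 200 uM XO + 300 uM Fe(II) in 50 mM H2SO4, 30 min; A573/A405. Buffer 25 mM Hepes pH 7.5, 0.01% Triton X-100. No-enzyme wells as negative control.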
YjeE inh – qHTS Assay for Inhibitors of YjeE | tRNA threonylcarbamoyladenosine biosynthesis protein TsaE (Escherichia coli (strain … | purified YjeE enzyme, qHTS inhibition assay | Potency, µM | 71,000 tested, 0.05% active | AID 605, 2007
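Fluorescence polarization of a BODIPY Texas Red–ADP probe (2 uM) bound to purified YjeE (10 uM) was read after 15 min room-temperature incubation with compounds. Loss of polarization marks inhibitors; ADP serves as titrated control.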
DNA Pol III inh – qHTS Assay for Inhibitors of DNA Polymerase III Holoenzyme System. AID 603, 2007. reconstituted DNA polymerase III holoenzyme replication, biochemical. 71,000 tested, 0.25% active. Potency, µM (doses to about 57.1 µM), for inactives: top-dose activity change, negative = inhibition; further: potency means the concentration at half of the fitted maximal effect; on the % scale 0 is the no-effect control and ±100 the full control effect
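Reconstituted *E. coli* holoenzyme (0.35 nM Pol III, 1 nM beta, 154 nM SSB, 2 nM primase) was preincubated with compound for 15 min at RT. Synthesis on 1.4 nM ssM13Gori ran 35 min, then was stopped with PicoGreen/EDTA and read as dsDNA fluorescence.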
Tau fil binding – qHTS Assay for Tau Filament Binding. Microtubule-associated protein tau (Homo sapiens), P10636. recombinant tau filaments, thioflavin S fluorescence, 15 h; filaments grown with octadecylsulfate alongside compound. Potency, µM (titrated, usually from 57.1 µM), for the others: top-dose activity change, negative = inhibition. 71,000 tested, 2% active;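 further: potency means the concentration at half of the fitted maximal effect; on the % scale 0 is the no-effect control and ±100 the full control effect; actives lower thioflavin S fluorescence by blocking filaments or displacing dye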
Target sequence (P10636 whole entry, looked up): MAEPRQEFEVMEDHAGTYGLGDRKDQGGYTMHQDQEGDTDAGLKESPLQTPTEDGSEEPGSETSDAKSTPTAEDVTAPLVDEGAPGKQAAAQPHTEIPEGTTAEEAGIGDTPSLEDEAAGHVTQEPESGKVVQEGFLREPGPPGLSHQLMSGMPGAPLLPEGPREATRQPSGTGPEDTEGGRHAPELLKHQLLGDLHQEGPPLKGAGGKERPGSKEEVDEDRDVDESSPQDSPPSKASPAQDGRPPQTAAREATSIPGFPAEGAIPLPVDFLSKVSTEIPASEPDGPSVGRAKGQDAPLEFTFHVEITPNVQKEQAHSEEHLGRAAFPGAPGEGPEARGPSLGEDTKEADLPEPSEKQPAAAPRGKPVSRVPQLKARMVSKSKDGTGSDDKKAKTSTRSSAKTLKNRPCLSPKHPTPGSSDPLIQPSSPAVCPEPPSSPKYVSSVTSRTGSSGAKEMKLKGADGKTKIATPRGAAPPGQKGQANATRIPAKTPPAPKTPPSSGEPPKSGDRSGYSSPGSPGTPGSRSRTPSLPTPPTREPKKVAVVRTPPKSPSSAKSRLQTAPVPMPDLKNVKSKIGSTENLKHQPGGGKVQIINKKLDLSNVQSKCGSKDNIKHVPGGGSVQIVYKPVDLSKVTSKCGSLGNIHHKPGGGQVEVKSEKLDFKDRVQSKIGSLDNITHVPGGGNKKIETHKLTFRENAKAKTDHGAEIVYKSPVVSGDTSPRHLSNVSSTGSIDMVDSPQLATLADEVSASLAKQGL
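Assay mix: 1 uM His-tagged tau, 30 uM sodium octadecylsulfate, thioflavine S dye in HEPES/NaCl/DTT buffer. Compound is added prior to the inducer. Fluorescence after 15 h at 37 C.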
Hsp90 Hop PPI – qHTS Assay for Disrupters of an Hsp90 Co-Chaperone Interaction; Potency, µM (doses to about 57 µM), for the others: at the highest dose activity change, negative = inhibition; AlphaScreen TPR2A-His6 binding biotin-Hsp90 C-terminal peptide; 71,000 tested, 0.44% active; Hsp90 C-terminal peptide / TPR2A (Hop) interaction, human; active means well fitted curve in either direction with a large enough effect; inconclusive means small, poorly fitted or top-dose-only effect, or another doubt; further: potency means the concentration at half of the fitted maximal effect; on the % scale 0 is the no-effect control and ±100 the full control effect
Active calls of the source: *; i = inactive; ? = inconclusive; · = no result given; ! = repeats disagree; [ ] = dose if it differs, or a comment. Unless noted, the call rests on the fitted dose curve; in most records, active means well fitted curve in the direction sought with a large enough effect; inconclusive means small, poorly fitted or top-dose-only effect, or another doubt; inactive means no such curve, though single readings can be large; an effect the other way counts as inactive or inconclusive.

SMILES	ALOX15 inhib	YjeE inh	DNA Pol III inh	Tau fil binding	Hsp90 Hop PPI
Cc1cccc2c1Oc1ccccc1[C@@H]2NC(=O)c1ccc([N+](=O)[O-])cc1	4.5%[11.4 µM]	i	-11.1%[11.4 µM]	0.9%[11.4 µM]	-1.7%[11 µM]
CO[C@H]1C=CO[C@]2(C)Oc3c(C)c(O)c4c(O)c(c5c(c4c3C2=O)NC2(CCN(CC(C)C)CC2)N=5)=NC(=O)C(C)=CC=C[C@@H](C)[C@@H](O)[C@@H](C)[C@@H](O)[C@@H](C)[C@@H](OC(C)=O)[C@@H]1C	13.6%[25.6 µM]	i	-3.5%[25.6 µM]	1.58µM*	-18.7%[26 µM]
COCC(=O)Nc1ccc(Nc2ccccc2)cc1	-8.4%	i	-8.1%	7.94µM*	-23.2%
CC(=O)Nc1ccc(OC[C@@H](O)CNC(C)C)cc1	?	i	-1.6%	39.8µM*!	-3.7%
ClC1=C(Cl)C(Cl)(Cl)C(Cl)=C1Cl	6.6%	i	-3.1%	-13.1%	-1.8%
CC1(C)CC(=O)C2=C(C1)NC(SCC(=O)Nc1ccccc1)=C(C#N)C2c1ccco1 (stereo not drawn)	-10.0%	i	5.9%	12.6µM*	26.4%
Cc1c(C(=O)NCCC2=CCCCC2)oc2ccc(S(=O)(=O)N3CCOCC3)cc12	15.8µM*	i	1.9%	0.7%	0.8%
[O-]/[N+](=N\O)c1ccccc1	-25.8%	i	10.2%	12.9%	-2.7%
CCCCOc1cccc(C(=O)Nc2ccc(N3CCN(CC)CC3)cc2)c1	-8.0%	i	-5.5%	20µM*	-5.1%
COc1cccc(-c2nc(NCc3ccccc3)c3ccccc3n2)c1	-24.1%	i	2.2%	-4.8%	-6.8%
CCOC(=O)c1sc(-c2ccccc2)cc1N	0.9%	i	-1.1%	-16.9%	26.3%
C=CCN1CCc2c(cc(O)c(O)c2Cl)[C@H](c2ccccc2)C1	?	i	-6.4%	-9.6%	?
C[C@@H](c1ccccc1)N1C(=O)[C@H]2[C@@H]3[C@H](O)[C@H](O)CC(=O)[C@H]3CC[C@H]2C1=O	6.5%[11.4 µM]	·	·	·	·
COC(=O)C/C=C\[C@@H](C)[C@@H](/C=N\O[C@@H](C)CN1CCCc2nc(C)c(C)cc21)OC	-1.0%[11.4 µM]	·	·	·	·
COc1ccccc1CNc1ncncc1-c1ccc(N(C)C)cc1	-15.6%	i	5.4%	-13.2%	?
CO[C@@H]1COC(=O)C/C=C\[C@@H](C)COC(=O)[C@H](Cc2ccccc2)NC(=O)C/C=C\[C@H]1C	6.2%[11.4 µM]	·	·	·	·
COc1ccc(C(C(=O)NC2CCCC2)N(C(=O)c2ccco2)c2ccc3c(c2)OCO3)cc1OC (stereo not drawn)	10.3%	i	-2.8%	-9.6%	-5.5%
Nc1ccc(N=Nc2ccccc2)c(N)n1	?	i	-6.2%	12.6µM*	?
Cc1ccc2c(c1)c1cccc3c1n2CCN3CCC(N)=O	12.6µM*	i	-7.9%	5.01µM*	?
COc1ccc(OC)c(S(=O)(=O)Nc2ccc(C(N)=O)cc2)c1	3.1%	i	-7.9%	-2.2%	-2.6%
Cc1nc(-c2ccccc2)sc1C(N)=O	8.6%	i	-13.3%	5.4%	-2.2%
CC(=O)Nc1ccc(N2CCN(C(C)=O)CC2)cc1	1.2%	i	-3.7%	-1.5%	-0.7%
Cc1noc(C)c1-c1nc(NC2CC2)c2ccccc2n1	-4.0%	i	?	-6.4%	-1.3%
NCCNCCNCCNCCN	24.3%	i	-1.0%	92.2%	5.01µM*
O=C(O)CCN1Cc2ccccc2C1=O	20µM*	i	2.3%	13.0%	0.6%
SMILES	ALOX15 inhib	YjeE inh	DNA Pol III inh	Tau fil binding	Hsp90 Hop PPI
CCC(=O)/C=C/C1C(C)=CCCC1(C)C (stereo not drawn)	25.1µM*	i	5.7%	-3.5%	0.5%
CC1CN(c2nc3ccccn3c(=O)c2/C=C(\C#N)S(=O)(=O)c2ccccc2)CC(C)O1 (stereo not drawn)	-11.0%	i	-3.9%	20µM*	-18.2%
Cc1cccc(-n2c(SCc3cc(=O)n4ccsc4n3)nc3ccccc32)c1	12.6µM*	i	-5.7%	6.2%	-15.3%
CN1CCN(C(=O)c2cc3nc(-c4ccc(F)cc4)cc(C(F)(F)F)n3n2)CC1	0.2%	i	3.2%	?	-5.5%
CCc1ccc(N2CSC3=C(C#N)C(c4cccs4)CC(=O)N3C2)cc1 (stereo not drawn)	?	i	-3.5%	?	-3.4%
Oc1c(CN2CCN(c3ccccc3)CC2)cc(Br)c2cccnc12	71.8%[11.4 µM]	i	-8.2%[11.4 µM]	?	-13.9%[11 µM]
CC1CCN(Cc2c(C#N)c3ccccc3n2C)CC1	25.1µM*	i	-4.3%	-2.2%	3.2%
Oc1c(Cl)cc(Cl)c(Cl)c1Cl	-11.7%	i	-0.7%	0.8%	-1.8%
N#Cc1cccc(-c2nc3cnc(Oc4cccc(Cl)c4)nc3n(C3CC3)c2=O)c1	-2.1%	i	-3.3%	10µM*	-5.4%
Nc1ccccc1N=Nc1c(S(=O)(=O)O)cc2cc(S(=O)(=O)O)cc(O)c2c1O	6.3%[11.4 µM]	i	2.51µM*	-14.9%[11.4 µM]	?
Oc1cc(O)cc(/C=C\c2ccc(O)c(O)c2)c1	0.794µM*	i	-21.8%	?	?
O=c1c2[nH]c3ccccc3c2ncn1CCC1=CCCCC1	0.6%	i	-1.7%	3.0%	-2.8%
COc1ccc2[nH]cc(CCNc3ccnc(-c4ccccc4Cl)n3)c2c1	-6.6%	i	2.8%	-10.1%	-14.2%
N#CC1=C(SCC(=O)NC2CC2)NC(=O)C(C#N)C12CCCCC2 (stereo not drawn)	-9.8%	i	-1.9%	13.1%	1.6%
Cc1ccc(Nc2nc(N3CCOCC3)c3ccccc3n2)cc1	?	i	-3.4%	?	3.2%
